Compound activity deposited in PubChem by Broad Institute.
Rows were chosen to be rich in hits. Some 3.4% of all compounds tested hit in one or more screens of this group.
Ecoli rRNA inh: reduced GFP signal of wild-type E. coli, primary screen, bacterial rRNA inhibitor project, GFP/RFP fluorescence, OD600, single point. E. coli WT GFP vs humanized-ribosome RFP mutants, 24 h; hits give low values; DMSO median 0, no signal -100. GFP signal change (wild-type ribosome), % (test concentration not listed). 350,000 compounds, 1.6% hits. AID 720706, 2013;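 active = significant combined selectivity score with lowered wild-type GFP, culture density cut under 30%, mutant RFP and density less affected; inactive = any of these conditions unmet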
EWS-Fli inh: EWS/Fli-driven NR0B1 reporter inhibitors, primary screen, A673 cells, NR0B1 luciferase, luminescence, MLPCN library | AID 651661, 2012 | viability-normalised | 350,000 compounds, 0.67% hits | inhibition, % at 12.6 µM;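 active = mean inhibition of at least 50% after viability correction, with every replicate also passing that limit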;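 also: firefly luciferase signal divided by Alamar Blue viability fluorescence both relative to DMSO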
PGC1a acetyl inh: inhibitors of PGC1a acetylation signal, primary screen, cell-based, U2OS, AlphaScreen, inhibitor mode; AlphaScreen anti-acetyl-lysine; with virally co-expressed GCN5 acetyltransferase; inhibition, % at 15.6 µM; 350,000 compounds, 0.17% hits; AID 651687, 2012;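 active = every replicate shows inhibition of at least 40%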;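 also: 0% = neutral control wells and 100% = positive control wells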
LGR2 inh: inhibitors of bursicon-induced LGR2 CRE-luciferase signal, primary screen, cell-based, HEK293, CRE-luciferase reporter, bursicon stimulation. Drosophila bursicon receptor LGR2 (rickets). bursicon-stimulated, 4 h. inhibition, % at 9.99 µM. 380,000 compounds, 0.35% hits;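 active = drop in luminescence signal, shown as inhibition above about 50% in the replicate tests, limit read from the data, passing the limit was not always enough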;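 also: agonist challenge used bursicon conditioned medium at about half maximal strength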
PAX8 inh HTS: inhibitors of PAX8-driven TPO luciferase reporter, primary screen, RMG-I cells, single concentration. SteadyGlo, 24 h. inhibition, % at 12.6 µM. 360,000 compounds, 1.2% hits;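 active = mean replicate inhibition at least 60% with every replicate also reaching 60%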;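 also: luciferase light reporting Pax8 driven TPO promoter activity; plate controls were median of neutral control wells for no effect and mitoxantrone controls for full effect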
SIRT5 inh: SIRT5 desuccinylase inhibitors, primary screen, biochemical, fluorescence imaging, single point, set 5. Purified SirT5, succinyl-peptide AMC, trypsin-coupled fluorescence. inhibition, % at 15 µM. 330,000 compounds, 1.1% hits. AID 652115, 2013; in the data active = inhibition above about 15%
Target sequence (Q9NXA8 whole entry, looked up): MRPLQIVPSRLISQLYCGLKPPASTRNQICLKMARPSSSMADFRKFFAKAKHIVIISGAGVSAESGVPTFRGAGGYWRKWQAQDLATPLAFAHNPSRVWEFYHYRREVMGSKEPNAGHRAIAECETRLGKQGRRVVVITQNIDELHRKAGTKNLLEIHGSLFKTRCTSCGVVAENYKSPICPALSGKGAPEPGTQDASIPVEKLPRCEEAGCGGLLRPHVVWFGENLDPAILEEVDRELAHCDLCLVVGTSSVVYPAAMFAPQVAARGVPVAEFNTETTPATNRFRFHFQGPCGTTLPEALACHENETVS
* marks the source's active call; other numbers are inactive results; ? = inconclusive; / = no result given.

SMILES | Ecoli rRNA inh | EWS-Fli inh | PGC1a acetyl inh | LGR2 inh | PAX8 inh HTS | SIRT5 inh
O=S(=O)(c1ccc(F)cc1)N1CCCCN2[C@H](CO)[C@H](c3ccc(-c4ccccc4F)cc3)[C@H]2C1 | / | 0 | -18 | / | -7 | -1
O=C(COC(=O)/C=C/c1cccs1)Nc1cccc(S(=O)(=O)N2CCCC2)c1 | -10 | -4 | / | 11 | 13 | 15*
O=C1NC(=Nc2ccc(O)cc2)S/C1=C\C=C\c1ccco1 | -24* | 47 | / | -53 | 0 | -2
C[C@H](CO)N1C[C@H](C)[C@@H](CN(C)Cc2ccc(-c3ccccc3)cc2)Oc2ccc(NS(=O)(=O)c3ccccc3)cc2C1=O | 6 | 7 | -6 | 6 | -4 | 8
C[C@@H]1CCCCO[C@H](CN(C)Cc2ccc(Cl)c(Cl)c2)[C@H](C)CN([C@@H](C)CO)C(=O)c2cc(NS(C)(=O)=O)ccc2O1 | -6 | 6 | / | 33 | 17 | 9
CC(C)NC(=O)N(C)C[C@@H]1OCCCC[C@H](C)Oc2ccc(NC(=O)Nc3ccc(C(F)(F)F)cc3)cc2C(=O)N([C@@H](C)CO)C[C@@H]1C | 2 | 4 | -8 | 4 | 69* | 2
CC(=O)N1[C@@H]2CN(C(=O)NC(C)C)C[C@H]1C2c1ccc(Br)cc1 (stereo not given in full) | 0 | / | / | / | / | /
COc1ccc([Si](C)(C)[C@@H]2[C@@H](CCn3cc([C@H](O)c4ccccc4)nn3)O[C@]3(C(=O)N(Cc4cccc(N5CCOC5=O)c4)c4ccccc43)[C@H]2C)cc1 | / | 12 | -7 | / | ? | 13
O[C@H]1C[C@H](c2ccccc2)N(Cc2cccs2)C[C@@H]1n1cc(-c2ccc(F)cc2)nn1 | -4 | 15 | -7 | 5 | 27 | 16*
Cc1ccc(C)c(S(=O)(=O)N(C(=O)c2ccncc2)c2ccc(OC(=O)c3ccncc3)cc2)c1 | 2 | 5 | 44* | 96* | 6 | -1
C[C@@H]1CN([C@H](C)CO)S(=O)(=O)c2ccc(C#CC3CCCC3)cc2O[C@H]1CN(C)C(=O)Nc1cc(F)ccc1F | 2 | 0 | 19 | -11 | 51 | 15*
COc1ccc(C=C2OC(=O)C(C(C)=O)=C2O)cc1 | 29 | 18 | / | 4 | -31 | 11
Cc1cccc(-c2ccc3ncnc(NCc4cccs4)c3c2)c1 | -51 | 39 | 0 | 0 | 65* | /
C[C@H](CO)N1C[C@H](C)[C@@H](CN(C)Cc2ccc(Cl)c(Cl)c2)OCCCC[C@H](C)Oc2ccc(NC(=O)Nc3ccc(C(F)(F)F)cc3)cc2C1=O | 1 | -1 | -13 | -7 | 84* | -4
COC(=O)[C@]1(C)N[C@H](CN(C)S(=O)(=O)c2ccc(C)cc2)[C@@H]2C(=O)N(C)C(=O)[C@@H]21 | -6 | 2 | / | / | 9 | 2
COc1ccc(S(=O)(=O)Nc2ccc3c(c2)C(=O)N([C@@H](C)CO)C[C@H](C)[C@H](CN(C)C)OCCCC[C@@H](C)O3)cc1 | 2 | / | -2 | 5 | 6 | -2
CC(C)Oc1ccccc1C1CC(=O)Nc2cc3c(cc21)OCO3 (stereo not given) | / | / | -24 | / | 68* | /
C=CCNC(=O)[C@@H]1[C@H]2C(=O)O[C@H](c3ccccc3)[C@H](c3ccccc3)N2[C@H](c2ccccc2OCCO)[C@@]12C(=O)N(C(=O)OCCOC)c1ccc(C#CCC(C(=O)OC)C(=O)OC)cc12 | / | 59* | / | / | 104* | 14
COC(=O)[C@]12CCCCC=C1N(Cc1ccc(Cl)cc1Cl)C(=O)[C@H](CC(=O)NCc1cccc(C(F)(F)F)c1)C2 | 2 | 10 | / | 8 | 2 | 20*
CCOC(=O)C1=CCC(c2ccc(CC)cc2)N(S(=O)(=O)c2ccc(C)cc2)C1 (stereo not given) | 13 | -8 | -25 | 20 | 13 | /
O=C(/C=C/c1cccc([N+](=O)[O-])c1)c1ccc([N+](=O)[O-])o1 | 1 | 81* | / | 32 | 27 | /
COc1cc(C2NC(=S)NC3=C2CCc2ccccc23)cc(OC)c1OC (stereo not given) | -1 | 9 | / | 6 | 29 | -1
CO[C@H]1CN(C)C(=O)c2cc(NC(=O)NC(C)C)ccc2OC[C@@H](C)N(C(=O)CC2CC2)C[C@@H]1C | 5 | -4 | 3 | 10 | / | 20*
O=C(Cc1ccccc1)OC(COCc1ccccc1)C(=O)NCc1ccccc1 (stereo not given) | / | -11 | 1 | / | 3 | 2
CC=Cc1ccc2n(c1=O)C[C@@H]1[C@@H](CO)[C@H](C(=O)Nc3ccccc3)N(CC3CCCC3)[C@H]21 (mixture of isomers) | -9 | 3 | / | 2 | 6 | 3
